Screening results from PubChem BioAssay.
WRN inhibitor: inhibitors of human WRN helicase | Q14191 | 0.46% of 360,000 active | Potency, µM (series often up to 114 µM), actives largely listed as inhibitors | WRN helicase unwinding, fluorescent forked duplex, kinetic; also: nearly all actives have a fitted effect of over 55% in size
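Fluorescence dequenching readout, ex 525 nm/em 598 nm, kinetic mode: forked duplex DNA (100 nM final) with adjacent fluorophore and quencher unwound by WRN (20 nM final) with 2 mM ATP. Compound preincubation 15 min, room temperature.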
FEN1 inh-1: blocks human flap endonuclease 1; P39748; Recombinant FEN1 flap cleavage, fluorescence, 15 min; 0.35% of 390,000 active; Potency, µM (titrated, usually from 114 µM), actives largely listed as inhibitors; also: nearly all actives have a fitted effect of over 65% in size
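FEN1 at 10 nM preincubated with compounds 15 min at room temperature, then flap DNA substrate added at 50 nM final. Signal read at 0 and 15 min; concentration-response fitted with four-parameter Hill equation.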
RECQ1 helicase: inhibitors of human RECQ1 DNA helicase | P46063 | RECQ1 DNA unwinding, red fluorescence kinetic read | Potency, µM (highest dose often 57.3 µM), actives largely listed as inhibitors | 0.54% of 240,000 active; also: nearly all actives have a fitted effect of over 30% in size
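RECQ1T1 50 nM; forked duplex (20 bp + 30-nt ss tails) 200 nM, ATP 2 mM final; pH 8.0, 2 mM MgCl2, 2.5 ug/ml poly(dI-dC); 15 min compound preincubation; discontinuous kinetic read over 2 h at RT.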
APE1 inh: blocks human APE1 abasic DNA cleavage | P27695 | 0.35% of 350,000 active | AID 2517 | Potency, µM (doses to about 65.8 µM), actives largely listed as inhibitors | recombinant APE1, TAMRA/BHQ-2 abasic DNA cleavage fluorescence; also: nearly all actives have a fitted effect of over 55% in size
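Quantitative HTS: incision of a TAMRA/BHQ-2 double-stranded substrate bearing a tetrahydrofuran abasic site by 0.75 nM APE1 raises fluorescence. Substrate 50 nM final, added after 15 min compound preincubation at room temperature; progress as third-minus-first kinetic read difference.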
BLM inh: Bloom syndrome helicase (human) inhibition; recombinant BLM DNA unwinding, fluorescence dequenching; AID 2528; 0.2% of 350,000 active; Potency, µM (series often up to 56.1 µM), actives largely listed as inhibitors; also: nearly all actives have a fitted effect of over 35% in size
L3MBTL1 inh: inhibitors of human L3MBTL1; Q9Y468; AlphaScreen L3MBTL1–H3K9me1 peptide binding; Potency, µM (series often up to 57.1 µM), most hits filed as inhibitors; 0.66% of 230,000 active; AID 485360; also: nearly all actives have a fitted effect of over 60% in size
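L3MBTL1 50 nM + b-AHA-H3(1-15)K9me1 75 nM, 30 min RT; compound added, 30 min RT; streptavidin donor/Ni-chelate acceptor beads 10 ug/mL each final, 30 min RT dark; AlphaScreen read.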
FEN1 inh-2: FEN1 inhibition, cherry-pick retest | shares compounds with FEN1 inh-1 | FEN1 flap cleavage, TAMRA/BHQ2 fluorogenic DNA substrate | Potency, µM, actives largely listed as inhibitors | 79% of 880 active; also: nearly all actives have a fitted effect of over 60% in size
Large screens that a line does not name were inactive (follow-up assays come after a bar, where shown); ! = not active in a repeat. This is a sample that favours compounds with a hit; in the whole collection about 1% have one here. Calls follow the shape of the dose curve; as a rule, active = well fitted curve in the direction sought with a large enough effect; inconclusive = small, poorly fitted or top-dose-only effect, or another doubt; inactive = no such curve, though single readings can be large; an effect the other way counts as inactive or inconclusive.

CCOC(=O)C(CS)NCCN[C@@H](CS)C(=O)OCC (stereo not given in full)	none (no result: WRN inhibitor, FEN1 inh-1, RECQ1 helicase, APE1 inh, L3MBTL1 inh)
CN(C)c1ccc(N=Nc2ccc(C(=O)O)cc2)cc1	WRN inhibitor inconclusive, FEN1 inh-1 inconclusive, APE1 inh inconclusive (no result: RECQ1 helicase, L3MBTL1 inh) | FEN1 inh-2 38
Cc1nnc(SCC(=O)Nc2nc(-c3ccccc3)cs2)n1N	none
Cc1csc2c1c(=O)n(O)c(=O)n2Cc1ccccc1	none (no result: WRN inhibitor, FEN1 inh-1, RECQ1 helicase, APE1 inh, BLM inh, L3MBTL1 inh) | FEN1 inh-2 0.11
Cc1ccc(NC(=O)CN2C(=O)N/C(=C\c3cccn3-c3cccc(-c4nn[nH]n4)c3)C2=O)cc1	none (no result: WRN inhibitor, FEN1 inh-1, RECQ1 helicase, APE1 inh, BLM inh, L3MBTL1 inh) | FEN1 inh-2 67
O=C(O)COc1cccc2c1CCC=C2CCO/N=C(\c1ccccc1)c1cccnc1	none (no result: WRN inhibitor, FEN1 inh-1, L3MBTL1 inh)
CCOC(=O)N1CCN(/[N+]([O-])=N/OCOC)CC1	none (no result: WRN inhibitor, RECQ1 helicase, APE1 inh, BLM inh, L3MBTL1 inh)
O=C(C[n+]1ccccc1)c1cccc([N+](=O)[O-])c1	none (no result: WRN inhibitor, RECQ1 helicase, APE1 inh, BLM inh, L3MBTL1 inh)
COc1ccc(OC)c(Nc2nc(NCCO)c3ccccc3n2)c1	FEN1 inh-1 inconclusive (no result: RECQ1 helicase) | FEN1 inh-2 inconclusive
COc1ccccc1NC(=O)C(=O)N/N=C/c1cccs1	FEN1 inh-1 32µM | FEN1 inh-2 30
CCN1CCCC1CNC(=O)c1ccc2c(c1)NC(=O)/C(=C\c1ccc(OC)c(OC)c1)S2 (stereo not given)	WRN inhibitor inconclusive, FEN1 inh-1 inconclusive (no result: RECQ1 helicase, L3MBTL1 inh) | FEN1 inh-2 38
S=c1[nH]nc(-c2cc(-c3ccccc3)n[nH]2)n1/N=C/c1c(Cl)cccc1Cl	WRN inhibitor inconclusive, FEN1 inh-1 inconclusive | FEN1 inh-2 inconclusive
COc1ccc(NC(=O)CSc2nnc(-c3cccc(S(=O)(=O)N4CCCC4)c3)n2-c2ccccc2)cc1	none (no result: WRN inhibitor, FEN1 inh-1, RECQ1 helicase, BLM inh, L3MBTL1 inh)
O=C(O)c1ccccc1NS(=O)(=O)c1ccc(N/N=C/c2ccc(O)c(O)c2)c([N+](=O)[O-])c1	WRN inhibitor 11µM, FEN1 inh-1 28µM (no result: RECQ1 helicase, APE1 inh, BLM inh, L3MBTL1 inh) | FEN1 inh-2 48
O=c1c2ccccc2nc(N/N=C/c2ccc(O)cc2)n1O	FEN1 inh-1 25µM | FEN1 inh-2 30
CCOC(=O)c1c(CSc2ccccc2)n(C)c2cc(Br)c(OCC(O)CNC(CO)(CO)CO)cc12 (stereo not given)	WRN inhibitor inconclusive, FEN1 inh-1 45µM, APE1 inh inconclusive | FEN1 inh-2 43
O=Cc1ccc(I)cc1	none (no result: WRN inhibitor, RECQ1 helicase, APE1 inh, BLM inh, L3MBTL1 inh)
CCOc1ccc(CNC(=O)C2CCN(c3nnc(C)c4c(C)n(-c5ccc(C)cc5)nc34)CC2)cc1	FEN1 inh-1 inconclusive (no result: RECQ1 helicase, L3MBTL1 inh) | FEN1 inh-2 inconclusive
Oc1cc2c(cc1O)C1c3ccc(O)c(O)c3OCC1(O)C2 (stereo not given)	WRN inhibitor 28µM, FEN1 inh-1 35µM, RECQ1 helicase inconclusive, APE1 inh 14µM!, L3MBTL1 inh inconclusive | FEN1 inh-2 inconclusive
Cc1ccc(NC(=O)CN2C(=O)N/C(=C\c3cccn3-c3ccc(C(=O)NC#N)cc3)C2=O)cc1	none (no result: WRN inhibitor, FEN1 inh-1, RECQ1 helicase, APE1 inh, BLM inh, L3MBTL1 inh) | FEN1 inh-2 30
Cc1ccc(CNc2cccc(N3CCCCC3)c2)cc1	none (no result: WRN inhibitor, FEN1 inh-1, RECQ1 helicase, BLM inh, L3MBTL1 inh)
CC(=O)n1cc([C@@H]2C=C(C(=O)NCc3ccccc3)O[C@H](OCc3ccc(CO)cc3)C2)c2ccccc21	none (no result: L3MBTL1 inh)
COc1ccc(Cl)cc1NC(=O)Cn1c(=O)n(CCC(=O)NCc2ccc3c(c2)OCO3)c(=O)c2ccccc21	none (no result: WRN inhibitor, RECQ1 helicase, APE1 inh, L3MBTL1 inh)
CSCC[C@H](NC(=O)[C@H](Cc1c[nH]c2ccccc12)NC(=O)CCNC(=O)OC(C)(C)C)C(=O)N[C@@H](CC(=O)O)C(=O)N[C@@H](Cc1ccccc1)C(N)=O	none (no result: WRN inhibitor, FEN1 inh-1, L3MBTL1 inh)
CC(=O)Nc1cccc(-c2ccnc3c2CC(C)(C(=O)Nc2cccc(Oc4ccccc4)c2)O3)c1 (stereo not given)	none (no result: FEN1 inh-1, RECQ1 helicase, APE1 inh, BLM inh, L3MBTL1 inh)
